The values that follow come from PubChem BioAssay (NCATS).

SMILES strings stand for the structures. A number with no mark means an inactive call. Results filed as inconclusive are left out. A call without a number means that no potency is given here. Active and inactive are the calls of the source. Unless noted, calls follow the shape of the full dose curve.

A short description of test [1]: qHTS assay for small molecule agonists of the antioxidant response element (ARE) signaling pathway (AID 651741; active = well fitted activation curve with a large enough effect in the signal ratio; the % refers to the signal ratio). In short, it runs like this:
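Beta-lactamase reporter under ARE control in HepG2 cells, 2,000 per well, was induced by 16 h compound treatment at 37 C. Read-out was fluorescence from LiveBLAzer B/G FRET substrate after 2 h at room temperature.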
(In general: qHTS replaces the single test concentration by a dilution series.)

The target of test [2] is Estrogen receptor (Homo sapiens) (UniProt P03372). Briefly: qHTS assay for small molecule agonists of estrogen receptor alpha signaling (AID 588514). Also: nearly all actives have a fitted effect of over 70% in size. Also: potency is read from the fitted curve at half-maximal effect. In short, it runs like this:
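EC50 and efficacy came from Hill fits of beta-lactamase reporter signal (CCF4 dye, 2 h at room temperature) scaled between DMSO and 20 nM 17-beta-estradiol. Agonist mode: HEK293 ER-alpha-UAS-bla cells in charcoal/dextran-stripped serum medium, 18 h compound exposure at 37 C.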

In test [3] the target is Bile acid receptor (Homo sapiens) (UniProt Q96RI1). Briefly: qHTS assay for small molecule antagonists of farnesoid X receptor signaling (AID 588526). In short, it runs like this: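 Beta-lactamase reporter antagonist mode: HEK293T FXR-UAS-bla cells, titrated compound, CDCA stimulation, 16 h 37 C, CCF4 dye 2 h RT. Data normalized to CDCA 50 uM and DMSO; Hill-fit IC50.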
The target of test [4] is Cytochrome P450 3A4 (Homo sapiens) (UniProt P08684). Briefly: qHTS Assay for Activators of Cytochrome P450 3A4 (AID 885; active = well fitted activation curve with a large enough effect; also: nearly all actives have a fitted effect of over 65% in size). The gist of the method:
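Luminescent readout of luciferin formed from 25 uM Luciferin-PPXE (KM level) by 20 nM CYP3A4 in 200 mM KPO4, with 60 min NADPH-driven reaction at room temperature after 10 min compound exposure. Ketoconazole (57 uM) defined 100% inhibition.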

Test [5] concerns the target Androgen receptor (Homo sapiens) (UniProt P10275). Briefly: qHTS assay for small molecule agonists of androgen receptor signaling (AID 588515; active = well fitted curve in the direction sought with a large enough effect in the signal ratio, with a control signal flat; the % refers to the signal ratio). To be noted: AR-UAS-bla HEK293, beta-lactamase ratio, agonist 16 h; stronger effect = higher value. In short, it runs like this:
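Stimulation of an AR-responsive β-lactamase reporter in GripTite HEK293 cells was measured after 16 h compound exposure at 37 °C, via CCF4 fluorescence after 2 h RT. EC50 from Hill fits, normalized to R1881 at 30 nM.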

For test [6] the target is unchanged. The test is described as follows: qHTS assay for small molecule antagonists of androgen receptor signaling (AID 588516; active = well fitted curve in the direction sought with a large enough effect in the signal ratio, with a control signal flat, not every such curve was filed as active; the % refers to the signal ratio). In short, it runs like this: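 AR-UAS-bla GripTite HEK 293 cells (2000/well) treated with compound titrations plus 10 nM R1881 for 16 h at 37C. Beta-lactamase read by CCF4 FRET (460/530 nm); IC50 from Hill fits, normalized to R1881 and DMSO control wells.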

Estrogen receptor (Homo sapiens), sequence (P03372 whole entry, looked up): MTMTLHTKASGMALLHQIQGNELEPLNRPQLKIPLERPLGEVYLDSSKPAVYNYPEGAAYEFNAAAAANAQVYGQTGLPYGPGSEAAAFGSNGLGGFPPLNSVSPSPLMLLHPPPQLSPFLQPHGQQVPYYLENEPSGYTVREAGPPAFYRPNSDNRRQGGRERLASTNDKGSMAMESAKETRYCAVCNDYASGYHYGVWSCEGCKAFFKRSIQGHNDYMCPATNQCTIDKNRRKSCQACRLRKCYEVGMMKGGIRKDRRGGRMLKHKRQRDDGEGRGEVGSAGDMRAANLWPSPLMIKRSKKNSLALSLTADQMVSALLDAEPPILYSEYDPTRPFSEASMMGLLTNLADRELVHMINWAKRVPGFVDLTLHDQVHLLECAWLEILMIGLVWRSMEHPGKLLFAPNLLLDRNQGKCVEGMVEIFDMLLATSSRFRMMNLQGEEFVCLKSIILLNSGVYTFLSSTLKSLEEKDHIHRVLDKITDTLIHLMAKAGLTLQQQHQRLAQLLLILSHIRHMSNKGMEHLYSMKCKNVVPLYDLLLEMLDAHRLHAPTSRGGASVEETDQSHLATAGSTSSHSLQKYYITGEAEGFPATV
Bile acid receptor (Homo sapiens), sequence (Q96RI1 whole entry, looked up): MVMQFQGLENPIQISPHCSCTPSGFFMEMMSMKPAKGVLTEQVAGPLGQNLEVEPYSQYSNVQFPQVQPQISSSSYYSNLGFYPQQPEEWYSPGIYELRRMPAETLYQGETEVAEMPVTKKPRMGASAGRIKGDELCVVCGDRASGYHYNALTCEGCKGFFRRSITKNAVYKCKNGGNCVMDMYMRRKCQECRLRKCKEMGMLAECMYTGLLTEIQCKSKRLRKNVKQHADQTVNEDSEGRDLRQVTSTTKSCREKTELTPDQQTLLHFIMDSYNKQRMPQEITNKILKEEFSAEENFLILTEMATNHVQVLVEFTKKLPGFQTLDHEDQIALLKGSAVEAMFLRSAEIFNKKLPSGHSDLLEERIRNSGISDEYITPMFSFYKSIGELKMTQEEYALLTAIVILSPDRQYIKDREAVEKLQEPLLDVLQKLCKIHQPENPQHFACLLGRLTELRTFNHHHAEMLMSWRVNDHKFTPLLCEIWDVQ
Cytochrome P450 3A4 (Homo sapiens), sequence (P08684 whole entry, looked up): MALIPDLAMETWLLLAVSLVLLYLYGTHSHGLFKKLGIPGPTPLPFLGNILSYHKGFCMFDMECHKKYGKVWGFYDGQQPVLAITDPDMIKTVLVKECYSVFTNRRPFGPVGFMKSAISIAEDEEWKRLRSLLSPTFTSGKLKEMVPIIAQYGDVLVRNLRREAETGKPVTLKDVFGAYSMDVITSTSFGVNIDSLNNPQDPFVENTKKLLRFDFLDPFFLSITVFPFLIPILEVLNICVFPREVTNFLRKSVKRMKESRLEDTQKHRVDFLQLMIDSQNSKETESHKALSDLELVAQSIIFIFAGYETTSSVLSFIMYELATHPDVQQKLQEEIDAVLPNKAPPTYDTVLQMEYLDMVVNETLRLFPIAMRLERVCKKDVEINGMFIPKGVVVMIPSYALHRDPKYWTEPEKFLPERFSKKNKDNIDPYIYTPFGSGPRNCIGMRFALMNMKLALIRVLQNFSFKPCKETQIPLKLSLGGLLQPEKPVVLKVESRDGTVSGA
Androgen receptor (Homo sapiens), sequence (P10275 whole entry, looked up): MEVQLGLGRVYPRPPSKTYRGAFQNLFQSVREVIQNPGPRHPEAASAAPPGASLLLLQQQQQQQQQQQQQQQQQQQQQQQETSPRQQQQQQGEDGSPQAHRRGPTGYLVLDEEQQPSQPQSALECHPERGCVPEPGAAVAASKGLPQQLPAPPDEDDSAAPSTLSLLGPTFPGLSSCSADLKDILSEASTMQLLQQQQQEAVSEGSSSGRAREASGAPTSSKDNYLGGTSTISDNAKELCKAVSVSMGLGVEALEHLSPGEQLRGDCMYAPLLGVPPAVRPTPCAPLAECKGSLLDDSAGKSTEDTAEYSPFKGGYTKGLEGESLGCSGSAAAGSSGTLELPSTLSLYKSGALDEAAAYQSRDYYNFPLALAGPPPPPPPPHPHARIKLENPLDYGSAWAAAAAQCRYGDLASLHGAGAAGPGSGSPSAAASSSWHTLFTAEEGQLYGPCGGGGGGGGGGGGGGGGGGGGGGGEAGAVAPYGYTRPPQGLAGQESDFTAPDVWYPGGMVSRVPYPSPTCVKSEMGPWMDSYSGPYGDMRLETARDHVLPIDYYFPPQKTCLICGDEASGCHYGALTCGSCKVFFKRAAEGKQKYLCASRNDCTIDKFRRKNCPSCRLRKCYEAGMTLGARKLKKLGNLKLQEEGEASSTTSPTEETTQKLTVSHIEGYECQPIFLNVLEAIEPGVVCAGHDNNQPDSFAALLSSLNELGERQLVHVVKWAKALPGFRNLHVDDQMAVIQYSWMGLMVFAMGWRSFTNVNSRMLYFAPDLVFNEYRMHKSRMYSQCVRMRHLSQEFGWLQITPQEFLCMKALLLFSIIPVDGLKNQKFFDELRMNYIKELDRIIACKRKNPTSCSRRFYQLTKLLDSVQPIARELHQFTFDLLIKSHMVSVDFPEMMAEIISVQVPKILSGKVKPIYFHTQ

As to `ClCC(Cl)CCl`, in test [1], the Potency result was “inactive”.
As for `OCCOCCO`, the Potency entry in test [2] was “inactive”.
For the compound `Cl/C=C\Cl`, the Potency entry in test [2] is “inactive”.
On to `CCCBr`, for which, in test [2], the Potency is 355 nM (active). The result in test [3] was inactive.
Take `Clc1cccc2ccccc12`: the Potency result in test [1] is “inactive”.
`CC(C)CON=O`: the Potency result in test [2] was “inactive”.
For `Nc1cc(Cl)cc(C(=O)O)c1Cl`, the Potency entry in test [4] is “inactive”.
Take `ClCCCCl`: in test [3], the outcome was inactive.
As to `Cc1ccc(N)cc1Cl`, the Potency entry in test [4] and in test [2] was “inactive” throughout.
Take `C1CC2OC2CC1C1CO1` (stereo unspecified): the Potency entry in test [2] was “inactive”. The compound was classed as inactive in test [3].
As for `Brc1cccc(-c2ccccc2)c1`, in test [2], the Potency result is “inactive”. Moreover, the compound was called inactive in test [3].
For the compound `Cc1cccc(C)c1N`, the Potency entry in test [2] and in test [1] was “inactive” each time. In test [3], the compound was called inactive.
Consider `CN(C)C(=O)Nc1ccc(Cl)cc1`, for which the call in test [3] was inactive. Also, in test [1], the Potency entry is “inactive”.
Turning to `ClC(Br)Br`, the outcome in test [3] was inactive.
Consider `c1ccoc1`, for which the Potency result in test [2] was “inactive”. Moreover, the compound was called inactive in test [3].
Consider `CCCCOCC1CO1` (stereo unspecified), for which, in test [3], the result was inactive.
Regarding `C=CC(=O)OCCN(C)C`, the Potency entry in test [1] was “inactive”.
For `O=C(O)C(Cl)(Cl)Br`, in test [3], the compound was classed as inactive.
Consider `Nc1ccc(-c2ccccc2)cc1`, for which the Potency entry in test [4] and in test [2] was “inactive” throughout.
Consider `O=C(O)c1cccc(Cl)c1`, for which the Potency result in test [2] is “inactive”. The call in test [3] was inactive.
As for `Nc1ccc(Cl)c(Cl)c1`, in test [4], the Potency result is “inactive”.
For `C=CC(=O)OCC(C)C`, the Potency entry in test [1] was “inactive”.
As for `Oc1c(Cl)cccc1Cl`, the Potency result in test [2] is “inactive”.
Regarding `CCC/C=N/O`, the Potency result in test [2] is “inactive”. Besides, the result in test [3] was inactive.
Consider `FC(Cl)(Cl)Cl`, for which the activation in test [5] is 5.32%. For the same compound, the compound was called inactive in test [6] and in test [3]. Also, the Potency result in test [1] is “inactive”.
For `CCOC(=O)CBr`, the compound was called inactive in test [3].
Regarding `CC(C)OC(=O)Cc1ccccc1`, the Potency entry in test [2] and in test [1] was “inactive” each time.
In the case of `Nc1cc(Cl)cc(Cl)c1`, the Potency entry in test [4] is “inactive”. For the same compound, the call in test [3] was inactive.
For `CCC#N`, the call in test [3] was inactive. In test [1], the Potency entry is “inactive”.
On to `Nc1ccc(Cc2ccc(N)cc2)cc1`, for which, in test [4], the Potency entry was “inactive”. Moreover, the compound was called inactive in test [3].
For `BrCCc1ccccc1`, the Potency entry in test [1] is “inactive”.
Take `ClCC(Br)CBr` (stereo unspecified): the Potency result in test [2] was “inactive”.
Take `Cc1ccc(N)c(C)c1`: the outcome in test [3] was inactive.
Regarding `[O-][Cl+2]([O-])O`, the Potency result in test [2] and in test [1] was “inactive” in each case.
With `Clc1ccc(C(Cl)(Cl)Cl)c(Cl)c1`, the Potency result in test [4] and in test [1] was “inactive” in each case.
Take `CC(Cl)CCl` (stereo unspecified): the Potency result in test [2] and in test [1] was “inactive” each time.
As for `Clc1ccc(C(Cl)(Cl)Cl)cc1Cl`, the Potency result in test [2] was “inactive”.
On to `CCCCCC[N+](=O)[O-]`, for which the activation in test [5] was 8.93%. Moreover, the outcome in test [3] was inactive.
Regarding `O=[N+]([O-])c1cccc2c([N+](=O)[O-])cccc12`, in test [5], the activation was 1.43%. Besides, the call in test [6] was inactive.
Turning to `S=c1[nH]c2ccccc2[nH]1`, the Potency entry in test [4] is “inactive”. The activation in test [5] was -0.602%. Besides, in test [6], the call was inactive.
In the case of `O=C(Cl)OCc1ccccc1`, the Potency entry in test [2] was “inactive”.
On to `CN=C=O`, for which, in test [1], the Potency result was “inactive”.
With `Cc1cc(-c2ccc(N)c(C)c2)ccc1N`, the Potency result in test [4] is “inactive”.
Turning to `COC(=O)Nc1cccc(OC(=O)Nc2cccc(C)c2)c1`, the Potency entry in test [4] is “inactive”.
Turning to `CC(C)CC(C)N` (stereo unspecified), in test [2], the Potency result is “inactive”.
Consider `Cc1cnc[nH]1`, for which the activation in test [5] is -7.55%. In addition, the compound was classed as inactive in test [3]. For the same compound, the Potency entry in test [1] is “inactive”.
With `NNC(N)=S`, in test [2], the Potency entry is “inactive”. The compound was classed as inactive in test [3].
On to `Cc1cc(Cl)ccc1O`, for which the compound was called inactive in test [3].
With `O=S(=O)(O)F`, the compound was called inactive in test [3].
For the compound `N#CCc1ccccc1`, the Potency entry in test [2] was “inactive”.
As for `Cc1ccccc1[N+](=O)[O-]`, the Potency result in test [2] is “inactive”.
On to `O=NN1CCCCC1`, for which, in test [5], the activation is 6.11%. For the same compound, in test [6], the result was inactive. In test [1], the Potency result is “inactive”.
On to `C=CC(=O)OC`, for which the result in test [3] was inactive. Moreover, the Potency result in test [1] is “inactive”.
As for `CC(Cl)(Cl)Cl`, the Potency result in test [1] is “inactive”.
For the compound `ClCc1ccccc1`, the Potency entry in test [2] is “inactive”.
